Assay results reported in PubChem BioAssay (NCATS).
“And” between values parts separate entries of the source, which are not always exact repeats. Identical values can stand only once. Inconclusive results are not listed. The source made the active and inactive calls. Unless noted, the call rests on the fitted dose curve; in most records, active means well fitted curve in the direction sought with a large enough effect; inconclusive means small, poorly fitted or top-dose-only effect, or another doubt; inactive means no such curve, though single readings can be large; an effect the other way counts as inactive or inconclusive.

What was measured:
[1] = target: Mitogen-activated protein kinase 10 (Mus musculus) (UniProt Q61831); test: JNK3 AlphaScreen Assay (AID 530; active means well fitted curve in either direction with a large enough effect, not every such curve was filed as active;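 further: kinase came from lysate of stimulated human HepG2 cells; signal reports phosphorylation of biotinylated GST-cJun 1-79 at Ser73 with 10 µM ATP; on the % scale 0 is the no-effect control and ±100 the full control effect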)
In short: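 qHTS titrations with 15 min compound pre-incubation before adding ATP (10 uM final). Read-out: AlphaScreen of Ser73-phosphorylated biotin-GST-cJun using HepG2 lysate JNK3 activated by IL-1β and TNFα.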

[2] = Cellular Toxicity (caspase-3) Jurkat (AID 655); details: Jurkat caspase-3 activation, luminescence; caspase-3 activation: at 92.2 µM (top of the series), DMSO = 0%, tamoxifen = 100%;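 further: cells exposed to compound for 16 h at 37 °C before reading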
In short: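 qHTS in human Jurkat T-cell leukemia line: 16 hr compound treatment at 37 °C, caspase-3/7 activity measured by Caspase-Glo luminescence. AC50 derived from Hill equation.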

[3] = Cellular Toxicity (caspase-3) Renal Proximal Tubule (AID 667);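 further: cells exposed to compound for 16 hours at 37 °C before detection; 0% = DMSO basal and 100% = 10 µM staurosporine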
In short: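 Caspase-Glo 3/7 read-out, rat primary kidney proximal tubule cells. Compound exposure 16 h, 37 °C; detection after 1 h at RT. Activity scaled to DMSO and 10 uM staurosporine.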

[4] = target: Cytochrome P450 3A4 (Homo sapiens) (UniProt P08684); test: qHTS Assay for Inhibitors and Substrates of Cytochrome P450 3A4 (AID 884); further: on the % scale 0 is the no-effect control and ±100 the full control effect; nearly all actives have a fitted effect of over 50% in size
Sequence of Cytochrome P450 3A4 (Homo sapiens) (P08684 whole entry, looked up): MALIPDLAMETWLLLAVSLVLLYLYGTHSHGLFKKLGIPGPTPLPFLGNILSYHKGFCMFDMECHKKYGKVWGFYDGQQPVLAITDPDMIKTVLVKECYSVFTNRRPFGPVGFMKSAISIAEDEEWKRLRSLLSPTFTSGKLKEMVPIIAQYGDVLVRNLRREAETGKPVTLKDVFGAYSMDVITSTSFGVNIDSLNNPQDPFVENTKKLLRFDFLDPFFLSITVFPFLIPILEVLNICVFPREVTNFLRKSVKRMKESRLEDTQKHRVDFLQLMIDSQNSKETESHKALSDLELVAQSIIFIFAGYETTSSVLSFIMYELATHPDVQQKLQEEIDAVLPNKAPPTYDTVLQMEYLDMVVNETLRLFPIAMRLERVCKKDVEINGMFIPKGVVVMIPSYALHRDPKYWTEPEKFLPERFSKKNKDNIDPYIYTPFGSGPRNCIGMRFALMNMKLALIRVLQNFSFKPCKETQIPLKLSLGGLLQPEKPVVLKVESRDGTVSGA
In short: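 Luminescent readout of luciferin produced by CYP3A4 (20 nM) dealkylation of Luciferin-PPXE, 25 uM (its KM). NADPH-driven reaction ran 60 min at RT after 10 min compound preincubation; data scaled to 57 uM ketoconazole as 100% inhibition.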

[5] = MultiTox-Fluor Cytotoxicity Assay - LYMP1-001 - Live Cells (AID 947);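 further: 0% = DMSO only and full inhibition = tetraoctylammonium bromide control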
[6] = Cell Viability - LYMP1-003 - Assay at 40 hr (AID 964); further: on the % scale 0 is the no-effect control and ±100 the full control effect; nearly all actives have a fitted effect of over 60% in size
In short: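 Luminescent ATP signal (CellTiter-Glo) served as the viability read-out after 40 hr compound treatment of human lymphoblastoid LYMP1-003 cells at 37 C. Decreases in ATP were fitted with the Hill equation to give AC50.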

[7] = Cell Viability - LYMP2-004 (AID 966);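 further: cells exposed to compound for 24 h; plate controls were DMSO only for no effect and tetraoctylammonium bromide control for full effect; nearly all actives have a fitted effect of over 65% in size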
In short: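 qHTS cytotoxicity: human lymphoblastoid line, 24 hr compound treatment, 37 C, complete medium. Viability read as cellular ATP via luciferase luminescence; tetraoctylammonium bromide served as positive control.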

[8] = Cell Viability - LYMP2-017 (AID 972);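 further: cells exposed to compound for 24 hours at 37 °C; on the % scale 0 is the no-effect control and ±100 the full control effect; nearly all actives have a fitted effect of over 55% in size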
In short: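 Cytotoxicity is scored as a concentration-dependent drop in cellular ATP in a human lymphoblastoid line after 24 hr treatment at 37 C. Values are AC50s from Hill-equation modelling.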

[9] = Cell Viability - LYMP2-019 (AID 973);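 further: cells exposed to compound for 24 h at 37 °C; 0% = DMSO alone and full effect = 92 µM tetraoctylammonium bromide; nearly all actives have a fitted effect of over 55% in size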
In short: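 Cytotoxicity is scored as a concentration-dependent drop in cellular ATP after cells (2500/well) receive compound for 24 hr at 37 C. Tetraoctylammonium bromide serves as positive control.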

[10] = Cell Viability - LYMP2-007 (AID 979);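 further: cells exposed to compound for 24 h before reading; 0% = DMSO only and the negative end = 92 µM tetraoctylammonium bromide; nearly all actives have a fitted effect of over 60% in size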
In short: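 Cells are seeded at 2500 per well and rested 5 hr. Compounds are then added over a concentration series for 24 hr at 37 C. CellTiter-Glo is added for 30 min at room temperature before luminescence reading.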

[11] = Cell Viability - LYMP2-008 (AID 980);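 further: cells exposed to compound for 24 h at 37 °C; on the % scale 0 is the no-effect control and ±100 the full control effect; nearly all actives have a fitted effect of over 60% in size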
In short: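 Cells seeded at 2500/well and rested 5 hr at 37 C; compounds added over a concentration range and incubated 24 hr at 37 C; CellTiter-Glo added, 30 min at room temperature; luminescence read and AC50 fitted with Hill model.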

[12] = Cell Viability - LYMP2-012 (AID 982);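 further: cellular ATP by luciferase luminescence where a drop means cytotoxicity; cells exposed to compound for one day before reading; 0% = DMSO only and full loss = 92 µM tetraoctylammonium bromide; nearly all actives have a fitted effect of over 55% in size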
[13] = Cell Viability - LYMP2-014 (AID 983);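 further: cells exposed to compound for 24 h at 37 °C; plate controls were DMSO only for no effect and 92 µM tetraoctylammonium bromide for full effect; nearly all actives have a fitted effect of over 50% in size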
In short: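 Cells are plated at 2500/well and left 5 hr at 37 C. Compounds are added across a concentration range and incubated 24 hr at 37 C in complete medium. CellTiter-Glo is added, and luminescence is read after 30 min at room temperature.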

[14] = Cell Viability - LYMP2-018 (AID 985);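 further: compound exposure lasted 24 hr at 37 °C; plate controls were DMSO only for no effect and tetraoctylammonium bromide at 92 µM for full effect; nearly all actives have a fitted effect of over 50% in size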
In short: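 Seed 2500 lymphoblastoid cells per well, incubate 5 hr at 37 C, add compound and incubate 24 hr at 37 C, add CellTiter-Glo, wait 30 min at room temperature, then read luminescence.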

[15] = Cell Viability - LYMP1-002 - Assay at 40 hr (AID 994);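 further: 0% = DMSO only and full inhibition = 92 µM tetraoctylammonium bromide; nearly all actives have a fitted effect of over 60% in size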
In short: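 Cells are plated at 2500 per well and rested 5 hr at 37 C. Compounds are added and incubated 40 hr at 37 C. CellTiter-Glo reagent is added for 30 min at room temperature before luminescence is read.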

[16] = qHTS assay for small molecule antagonists of retinoid X receptor alpha signaling (AID 588546); details: HEK293T RXRa-UAS-bla, beta-lactamase ratio, antagonist mode; measured here: W530 green channel, cytotoxicity proxy;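 further: cells stimulated with 9-cis-retinoic acid as agonist; on the % scale 0 is the no-effect control and ±100 the full control effect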
In short: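 Beta-lactamase reporter inhibition, read as CCF4 fluorescence ratio (ex 405, em 460/530 nm) after 2 h at RT. HEK293T UAS-bla cells, 2500/well, were stimulated with 9-cis-RA at 500 or 100 nM final alongside test compound for 18 h at 37 C.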

[17] = target: Tumor necrosis factor (Homo sapiens) (UniProt P01375); test: qHTS assay to identify small molecules that stimulate Tumor Necrosis Factor-alpha (TNF-alpha) secretion (AID 651757; active means well fitted curve in the direction sought with a large enough effect in the signal ratio; the % refers to the signal ratio; further: 0% is about no effect)
Sequence of Tumor necrosis factor (Homo sapiens) (P01375 whole entry, looked up): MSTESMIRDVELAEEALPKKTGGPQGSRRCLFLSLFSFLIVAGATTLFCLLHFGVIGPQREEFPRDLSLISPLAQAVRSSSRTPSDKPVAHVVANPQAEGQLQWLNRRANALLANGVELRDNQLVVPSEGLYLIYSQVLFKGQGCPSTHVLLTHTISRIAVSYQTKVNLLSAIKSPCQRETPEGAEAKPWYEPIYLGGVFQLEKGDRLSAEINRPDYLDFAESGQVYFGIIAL
In short: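 Human monocytic THP-1 cells are plated, treated with compound and held at 37 C for 17 hrs. Labeled anti-TNF-alpha antibody mixture is then added; after 3 hr at room temperature, TR-FRET signal reports secreted TNF-alpha.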

[18] = qHTS assay for cell viability of the p53RE-bla HCT-116 cell line (AID 743292); further: on the % scale 0 is the no-effect control and ±100 the full control effect; nearly all actives have a fitted effect of over 55% in size
In short: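 Viability of compound-treated p53RE-bla HCT-116 cells is taken from ATP-dependent luciferase luminescence. Treatment lasts 16 h at 37 C after a 5 h settling period; detection follows 30 min at room temperature.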

[19] = Cellular Toxicity (caspase-3) N2a (AID 665);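 further: compound exposure lasted 16 h at 37 °C before readout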
In short: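 Caspase-3/7 activation, measured as increased luminescence from aminoluciferin release, is quantified in mouse N2a cells exposed to compounds for 16 h. Values are normalized to DMSO and 10 uM staurosporine, with AC50 derived by Hill modelling.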

[20] = target: Voltage-gated inwardly rectifying potassium channel KCNH2 (Homo sapiens) (UniProt Q12809); test: qHTS Assay for Small Molecule Inhibitors of the Human hERG Channel Activity (AID 588834);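 further: top concentration of the series differs between compounds; on the % scale 0 is the no-effect control and ±100 the full control effect; lower thallium flux fluorescence means stronger hERG block; nearly all actives have a fitted effect of over 50% in size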
Sequence of Voltage-gated inwardly rectifying potassium channel KCNH2 (Homo sapiens) (Q12809 whole entry, looked up): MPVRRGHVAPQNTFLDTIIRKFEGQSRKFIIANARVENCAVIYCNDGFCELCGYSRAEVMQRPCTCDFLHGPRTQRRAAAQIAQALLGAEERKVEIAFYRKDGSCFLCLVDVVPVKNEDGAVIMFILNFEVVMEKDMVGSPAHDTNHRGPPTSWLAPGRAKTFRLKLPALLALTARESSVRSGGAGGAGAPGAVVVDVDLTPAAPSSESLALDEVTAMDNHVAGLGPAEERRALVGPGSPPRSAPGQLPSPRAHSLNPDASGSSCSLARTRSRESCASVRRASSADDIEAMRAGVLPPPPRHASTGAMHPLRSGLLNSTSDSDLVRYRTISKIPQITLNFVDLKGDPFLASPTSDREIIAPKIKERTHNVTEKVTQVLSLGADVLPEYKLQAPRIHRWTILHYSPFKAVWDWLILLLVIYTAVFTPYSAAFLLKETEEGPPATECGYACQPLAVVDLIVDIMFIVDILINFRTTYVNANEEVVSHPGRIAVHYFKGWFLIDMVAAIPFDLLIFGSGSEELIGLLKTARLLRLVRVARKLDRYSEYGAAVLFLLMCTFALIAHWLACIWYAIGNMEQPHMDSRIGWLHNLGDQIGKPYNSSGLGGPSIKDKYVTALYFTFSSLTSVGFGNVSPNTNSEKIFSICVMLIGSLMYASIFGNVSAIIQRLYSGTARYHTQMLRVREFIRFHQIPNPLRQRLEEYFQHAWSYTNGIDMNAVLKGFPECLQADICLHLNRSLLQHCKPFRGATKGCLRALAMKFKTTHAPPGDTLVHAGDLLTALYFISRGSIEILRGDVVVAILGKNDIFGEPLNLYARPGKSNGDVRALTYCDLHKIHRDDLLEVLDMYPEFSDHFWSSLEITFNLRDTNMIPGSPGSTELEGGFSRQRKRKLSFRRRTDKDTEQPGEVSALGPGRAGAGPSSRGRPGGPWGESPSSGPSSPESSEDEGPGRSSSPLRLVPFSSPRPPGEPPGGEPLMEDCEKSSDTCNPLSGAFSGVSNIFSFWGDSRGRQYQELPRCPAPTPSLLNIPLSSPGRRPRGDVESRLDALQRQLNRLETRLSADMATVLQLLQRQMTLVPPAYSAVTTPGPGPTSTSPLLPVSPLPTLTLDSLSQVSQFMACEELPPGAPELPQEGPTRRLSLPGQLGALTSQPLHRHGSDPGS
In short: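 Homogeneous FluxOR thallium flux assay using hERG-expressing U2OS cells (BacMam). Compound treatment about 10 minutes preceded stimulation; reduced fluorescence taken as channel block.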

ClC(Cl)(Cl)C(Cl)(Cl)Cl
inactive: Potency [1] | caspase-3 activation [2] -0.424% | outcome [3] | Potency [4] | outcome [5] | Potency [6] | Potency [7] | Potency [8] | Potency [9] | Potency [10] | Potency [11] | Potency [12] | Potency [13] | Potency [14] | Potency [15] | outcome [17] | Potency [18]
-34.4%: max response [16]

c1ccc(Nc2ccc(Nc3ccccc3)cc2)cc1
-12.1%: max response [16]
inactive: caspase-3 activation [2] 8.77% | outcome [19] | outcome [3] | Potency [4] | outcome [5] | Potency [6] | Potency [7] | Potency [8] | Potency [9] | Potency [10] | Potency [11] | Potency [12] | Potency [13] | Potency [14] | Potency [15] | Potency [18]

COc1ccc(C=O)cc1
3.67%: max response [16]
inactive: Potency [1] | caspase-3 activation [2] -0.692% | outcome [19] | outcome [3] | Potency [4] | outcome [5] | Potency [6] | Potency [7] | Potency [8] | Potency [9] | Potency [10] | Potency [11] | Potency [12] | Potency [13] | Potency [14] | Potency [15] | Potency [20] | outcome [17] | Potency [18]

CCCCOC(C)=O
-8.9%: max response [16]
inactive: Potency [1] | caspase-3 activation [2] 1.84% | outcome [19] | outcome [3] | Potency [4] | outcome [5] | Potency [6] | Potency [7] | Potency [8] | Potency [9] | Potency [10] | Potency [11] | Potency [12] | Potency [13] | Potency [14] | Potency [15] | Potency [20] | outcome [17] | Potency [18]

CC(C#N)CCC#N (stereo unspecified)
-1.82%: max response [16]
inactive: Potency [1] | caspase-3 activation [2] 0.213% | outcome [19] | Potency [4] | outcome [5] | Potency [6] | Potency [7] | Potency [8] | Potency [9] | Potency [10] | Potency [11] | Potency [12] | Potency [13] | Potency [14] | Potency [15] | Potency [20] | outcome [17] | Potency [18]

ClCC(Cl)CCl
0.286% and -10.8%: max response [16]
inactive: Potency [1] | caspase-3 activation [2] 1.95% | outcome [19] | outcome [3] | Potency [4] | outcome [5] | Potency [6] | Potency [7] | Potency [8] | Potency [9] | Potency [10] | Potency [11] | Potency [12] | Potency [13] | Potency [14] | Potency [15] | Potency [20] | outcome [17] | Potency [18]

Nc1ccccc1-c1ccccc1
inactive: Potency [1] | caspase-3 activation [2] 2.93% | outcome [19] | outcome [3] | Potency [4] | outcome [5] | Potency [6] | Potency [7] | Potency [8] | Potency [9] | Potency [10] | Potency [11] | Potency [14] | Potency [15] | Potency [20] | outcome [17] | Potency [18]
-0.398%: max response [16]

CCCCC(=O)Cl
-10.8%: max response [16]
inactive: Potency [1] | caspase-3 activation [2] 1.28% | outcome [3] | Potency [4] | outcome [5] | Potency [6] | Potency [7] | Potency [8] | Potency [9] | Potency [10] | Potency [11] | Potency [12] | Potency [13] | Potency [14] | Potency [15] | Potency [20] | outcome [17] | Potency [18]
